Source: PubChem BioAssay (Tox21)
Unmarked numbers belong to inactive results. Calls come from the whole dose curve; as a rule, active = well fitted activation curve with a large enough effect in the repeat runs; inconclusive = weak or mixed curves; inactive = flat fitted curve, though single readings scatter.

target: KiSS-1 receptor (Homo sapiens) (UniProt Q969F8); assay: Human kisspeptin (KISS1R) small molecule agonists, calcium flux assay in KISS1R-HEK293 cells (AID 1920064); conditions: KISS1R-HEK293, calcium flux fluorescence, agonist; series mostly up to 76.8 µM; activation: at the top concentration
Sequence (Q969F8 whole entry, looked up): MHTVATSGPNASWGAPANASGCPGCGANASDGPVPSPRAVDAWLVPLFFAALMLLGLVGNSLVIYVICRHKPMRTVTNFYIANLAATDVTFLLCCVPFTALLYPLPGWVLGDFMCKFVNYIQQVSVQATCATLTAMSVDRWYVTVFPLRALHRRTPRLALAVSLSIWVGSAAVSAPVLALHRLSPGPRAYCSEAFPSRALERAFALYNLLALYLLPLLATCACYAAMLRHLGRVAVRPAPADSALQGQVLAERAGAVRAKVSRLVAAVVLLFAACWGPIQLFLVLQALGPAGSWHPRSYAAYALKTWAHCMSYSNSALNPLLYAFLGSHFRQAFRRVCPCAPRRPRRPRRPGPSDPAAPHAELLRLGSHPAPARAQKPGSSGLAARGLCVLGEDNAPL
From the text: National Center for Advancing Translational Sciences [NCATS]
Division of Preclinical Innovation [DPI]
U.S. Environmental Protection Agency [EPA]
National Institutes of Environmental Health Sciences [NIEHS]
National Toxicology Program [NTP]
U.S. Food and Drug Administration [FDA]
Kisspeptin and its receptor KISS1R play key roles in mammalian reproduction due to their involvement in the onset of puberty and control of the hypothalamic-pituitary-gonadal axis such as regulates GnRH release from the hypothalamus. The kisspeptin/KISS1R system also plays a direct role in peripheral organs (including the ovary, testis, uterus, and placenta) and is implicated in reproductive diseases such as miscarriage and polycystic ovary syndrome (PCOS). Abnormal KISS1R activity is associated with abnormal puberty, infertility, endometriosis, and hormone-dependent tumors. The KISS1 receptor (KISS1R, also called GPR54), a G-protein-coupled receptor (GPCR), acts (through phospholipase C) to increase intracellular inositol trisphosphate and then release intracellular calcium stores. Cell-based KISS1R-HEK293 assay is using HEK293 cells that have been genetically engineered to express the human KISS1R, which activity can be measured by calcium signaling. A compound/drug can activate (agonist) KISS1R that can be monitored by levels of intracellular calcium.
KISS1R-HEK293 cells developed by Codex Corp contain human KISS1R gene, which was stably integrated into HEK 293 cells. The compound activation can be detected by fluorescence intensity via calcium flux assay. This cell line has been used to screen the Tox21 10K compound library to identify agonists of KISS1R.
KISS1R-Hek293 cells were dispensed at 1500 cells/4uL/well in 1536-well black wall/clear bottom plates using a multidrop dispenser. After the assay plates were incubated at a 37 C/5% CO2 incubator for 18 hours, 4 microL of Calcium Dye Solution was added to each well. The plates were incubated at 37 C for 1 hour. And then 23 nL of compounds dissolved in DMSO, positive controls, or DMSO only was transferred to the assay plate by a pin tool station. The fluorescence intensity in the plates was measured using FDSS 7000EX kinetic plate reader with a filter set of Ex/Em=480/540 for 3 min at 1 sec intervals. Each test compound was measured at 15 concentrations and in triplicates.
% is set by controls: 0 for no effect and ±100 for the full control effect.

| Structure (SMILES) | activation |
| --- | --- |
| CCS(=O)(=O)c1cccnc1S(=O)(=O)NC(=O)Nc1nc(OC)cc(OC)n1 | -0.424% |
| COc1cc(CC#N)cc(OC)c1OC | -1.04% [at 35.3 µM] |
| C=CC(=O)OC | -0.842% |
| [Cl][Sb]([Cl])[Cl] | 5.81% |
| CC(C)(C)NCC(O)c1ccccc1Cl (stereo not given) | 0.349% [at 35.3 µM] |
| CCOP(=S)(NC(C)C)Oc1ccccc1C(=O)OC(C)C (stereo not given) | 7.52% |
| Cc1c(Cl)c(=O)oc2cc(OP(=O)(OCCCl)OCCCl)ccc12 | 1.38% [at 35.3 µM] |
| ClP(Cl)(Cl)(Cl)Cl | 2.84% |
| O=[N+]([O-])c1cccc(CCl)c1 | -2.66% |
| COC12CC[C@@]3(C[C@@H]1C(C)(O)C(C)(C)C)[C@H]1Cc4ccc(O)c5c4[C@@]3(CCN1CC1CC1)[C@H]2O5 (stereo not given in full) | 3.83% |
| [O-][Br+2]([O-])O | -0.214% [at 35.3 µM] |
| Brc1cccc(-c2ccccc2)c1 | -5.44% |
| CC[C@@H](CO)NC(=O)[C@@H]1C=C2c3cccc4[nH]cc(c34)C[C@H]2N(C)C1 | 0.211% [at 35.3 µM] |
| C=CC(=C)C | -1.77% |
| CNP(=O)(OC)Oc1ccc(C(C)(C)C)cc1Cl (stereo not given) | 6.16% |
| O=C(CCCCl)c1ccc(F)cc1 | -1.81% [at 35.3 µM] |
| Cc1c([N+](=O)[O-])c(C)c([N+](=O)[O-])c(C(C)(C)C)c1[N+](=O)[O-] | 9.23% |
| CCCN(CCC)C(=O)Cc1c(-c2ccc(Cl)cc2)nc2ccc(Cl)cn12 | 13% [at 35.3 µM] |
| CSc1ccc(C(=O)C(C)(C)N2CCOCC2)cc1 | -2.11% |
| CC(=O)[O-].CC(=O)[O-].[Co+2] | -1.46% |

| Structure (SMILES) | activation |
| --- | --- |
| CCOP(=S)(OCC)Oc1cc(-c2ccccc2)on1 | 0.187% |
| c1ccc2c(c1)[nH]c1cnccc12 | -0.309% |
| Oc1c(I)cc(I)cc1I | -1.43% |
| CCOc1ccc(C(C)(C)COCc2cccc(Oc3ccccc3)c2)cc1 | -0.0769% |
| C[C@]12CC[C@H]3[C@@H](CCC4=CC(=O)CC[C@@H]43)[C@@H]1CC[C@@H]2OC(=O)CCc1ccco1 | 5.06% [at 35.3 µM] |
| CCN(CC)c1c([N+](=O)[O-])cc(C(F)(F)F)c(N)c1[N+](=O)[O-] | -0.455% |
| COP(=O)(OC)O/C(=C\Cl)c1cc(Cl)c(Cl)cc1Cl | -0.0392% |
| CC(=O)CCc1ccc2c(c1)OCO2 | -1.16% |
| CC(=O)O.CC(=O)O.CC(=O)O.CC(=O)O.CC(=O)O.CC(=O)O.CC(=O)O.O.O.[Cr].[Cr].[Cr] | -0.125% |
| N#Cc1sc2c(=O)c3ccccc3c(=O)c=2sc1C#N | 26.3% |
| O=C(Cc1ccccc1)OCCc1ccccc1 | 5.5% |
| CCCCCCCCBr | 3.88% |
| CCOP(=O)(OCC)Oc1nc(Cl)c(Cl)cc1Cl | 3.29% |
| CC(C)CBr | 7.69% |
| CNC(=O)/C=C(\C)OP(=O)(OC)OC | -1.45% |
| CC(=O)[O-].[Tl+] | 0.141% |
| N#CCCSCCC#N | 2.85% |
| COc1ccc2[nH]cc(CCN(C(C)C)C(C)C)c2c1 | 6.51% |
| N#CSCc1ccccc1 | 13.3% |
| COc1ccc2c(C(=O)c3ccc(Cl)cc3)c(C)n(CC(=O)O)c2c1 | 4.14% [at 35.3 µM] |
